This is part of a sample that, as a whole, favours compounds with a hit. Of some 79,000 tested, about 15% had one in any assay. Activity calls are given as the source filed them. Rule as the data show it: active = growth inhibition above about 70%; inactive = the rest.
How the values were obtained:
[1] = NCI Yeast Anticancer Drug Screen. Data for the rad50 strain (AID 155);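 also: 0% = growth of vehicle-only cultures of the same strain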; settings: S. cerevisiae rad50 strain growth inhibition; at 50.0 µM; stronger effect = higher value
Procedure, shortened: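 Cells are treated with compound, grown, and their growth is then scored against vehicle-only cultures of the same repair-deficient yeast strain.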

[2] = NCI Yeast Anticancer Drug Screen. Data for the mec2-1 strain (AID 157); settings: S. cerevisiae mec2-1 strain, at 50.0 µM, stronger effect = higher value
Procedure, shortened: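 Readout is yeast growth inhibition, normalised to vehicle-treated controls, in the mec2-1 strain exposed to compound.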

[3] = NCI Yeast Anticancer Drug Screen. Data for the sgs1 mgt1 strain (AID 161);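 also: 0% = growth of cultures given vehicle only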; settings: S. cerevisiae sgs1 mgt1 strain, at 50.0 µM, stronger effect = higher value
Procedure, shortened: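 Growth of a repair-deficient yeast mutant was monitored after compound treatment and expressed as inhibition relative to vehicle-treated cultures.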

[4] = NCI Yeast Anticancer Drug Screen. Data for the cln2 rad14 strain (AID 165);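 also: 0% = growth equal to vehicle treated cultures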; settings: S. cerevisiae cln2 rad14 strain, at 50.0 µM, stronger effect = higher value
Procedure, shortened: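 Relative to vehicle controls, growth inhibition of compound-treated cln2 rad14 yeast was recorded.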

[5] = NCI Yeast Anticancer Drug Screen. Data for the bub3 strain (AID 167); settings: S. cerevisiae bub3 mutant strain, at 50.0 µM, stronger effect = higher value
Procedure, shortened: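 Part of a panel of yeast mutants defective in DNA damage repair or cell cycle regulation. Each strain is grown with compound, and inhibition is calculated relative to solvent-treated cultures.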

[6] = NCI Yeast Anticancer Drug Screen. Data for the mlh1 rad18 strain (AID 175); settings: S. cerevisiae mlh1 rad18 strain growth inhibition; at 50.0 µM; stronger effect = higher value
Procedure, shortened: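 Test agents were incubated with a yeast strain of defined genotype (DNA damage repair defect). Inhibition of growth was derived by comparison with vehicle-exposed cultures.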

Measured: growth inhibition

CC1=CC(C)(C)Nc2ccccc2N1
inactive: [1] -7.1% | [2] -4.85% | [3] -8.8% | [4] 14.2% | [5] -3% | [6] 1.45%

CC1OC(C)(CCc2ccccc2)OC1C (stereo unspecified)
inactive: [1] 0.4% | [2] -46.8% | [3] 11.7% | [4] -12.2% | [5] -21.6% | [6] -8%

CCOC(C)Oc1ccccc1 (stereo unspecified)
inactive: [1] 35.5% | [2] -8.6% | [3] 20.4% | [4] 15.4% | [5] -28.1% | [6] 16.4%

CC(=O)Nc1ccc(S(=O)(=O)SC(F)(F)F)cc1
inactive: [1] 0.8% | [2] 7.25% | [3] 17.4% | [4] 24.7% | [5] 8.85% | [6] 13.7%

C/C=C/C=C/c1nc(C#N)c(N)o1
inactive: [1] -7.6% | [2] -2.2% | [3] 1.55% | [4] 12.7% | [5] 15.3% | [6] -3.55%

COCCCn1c(-c2ccc(Cl)cc2)nn2c(=O)c3ccccc3nc2c1=O
inactive: [1] 20% | [2] -1.75% | [3] 17.2% | [4] 10.2% | [5] 13.4% | [6] 7.45%

CSC(=S)n1nc(C)c(N=Nc2ccccc2[N+](=O)[O-])c1C
inactive: [1] 26.5% | [2] -2.85% | [3] 0.15% | [4] 5.05% | [5] 7.95% | [6] 7.75%

O=C1CCCCC1COCC1CCCCC1=O (stereo unspecified)
inactive: [1] -4.8% | [2] 2.65% | [3] -2.15% | [4] -17.6% | [5] 5.25% | [6] -21.4%

CSC1=N[C@H](c2ccccc2)CS1
inactive: [1] 21.9% | [2] -9.85% | [3] 21.7% | [4] -3.1% | [5] 20.2% | [6] 23.4%

CC(C)N(CC(=O)NC(=O)c1ccccc1)C(C)C
inactive: [1] -2.85% | [2] -6.45% | [3] -3.55% | [4] -32.9% | [5] 0.05% | [6] -2.6%

CN(/N=C/C=N/N(C)C1=NCCCCN1)C1=NCCCCN1
inactive: [1] -13.6% | [2] -11.3% | [3] -22.2% | [4] 0.7% | [5] 7.55% | [6] -11.8%

Cc1ccc(C(=O)/C=C/c2ccc(N(C)C)cc2)cc1
inactive: [1] 38.8% | [2] 1.95% | [3] 34.8% | [4] 30.9% | [5] 29.4% | [6] 43.8%

CC1(C)OC2C(CNS(C)(=O)=O)OC(n3cnc4c(N)ncnc43)C2O1 (stereo unspecified)
inactive: [1] -3.05% | [2] -4.55% | [3] -12.1% | [4] -4.75% | [5] 7.45% | [6] -13.2%

CC(=O)Nc1cccc(NC(C)=O)c1
inactive: [1] 0.4% | [2] 4.55% | [3] 5.1% | [4] -17.9% | [5] -1.05% | [6] 11.2%

NCCCN(CCCCN(CCCN)C(=O)OCc1ccccc1)C(=O)OCc1ccccc1
inactive: [1] 6.85% | [2] -13.1% | [3] -18.9% | [4] 8.55% | [5] 1.2% | [6] -55.9%

Cc1[nH]c(=O)c2oc3cc4ccccc4cc3c2c1C(=O)O
inactive: [1] -14.6% | [2] -29.9% | [3] -24.1% | [4] -44.1% | [5] -30.7% | [6] -19.1%

O=C(c1ccccc1)C1C(C(=O)c2ccccc2)C1c1ccccc1 (stereo unspecified)
inactive: [1] -11.3% | [2] -4.45% | [3] 21.3% | [4] 3.4% | [5] 31.3% | [6] -16.1%

CN(Nc1ccnc(=O)[nH]1)c1ccccc1
inactive: [1] -35.9% | [2] -11.2% | [3] -11% | [4] -23.6% | [5] -2.7% | [6] 8.8%

CCCCCCCCCCCCCCCOc1ccc2ccccc2c1
inactive: [1] -11.4% | [2] 8.2% | [3] -5.8% | [4] -27.7% | [5] -7.05% | [6] -35.1%

N#CSCC(=O)CCC(=O)O
inactive: [1] -2.75% | [2] 0.7% | [3] -8.8% | [4] -15% | [5] 3.75% | [6] -1.1%

CC(=O)N1c2ccccc2C2(C)CCCC(O)C12O (stereo unspecified)
inactive: [1] 8.05% | [2] 6.05% | [3] -3.9% | [4] 1.9% | [5] 6.5% | [6] -23.9%

Cn1c2c(c3ccccc31)C(=O)CC2(C)C
inactive: [1] -5.6% | [2] -4.8% | [3] -2.35% | [4] -18.2% | [5] -30.6% | [6] 2.15%

O=c1c2cc(Br)ccc2n(C2OC(CO)C(O)C(O)C2O)c(=S)n1-c1ccccc1 (stereo unspecified)
inactive: [1] 30.6% | [2] 28.4% | [3] 31.7% | [4] 34.5% | [5] 50.5% | [6] 24.9%

CCOC(=O)C(C(=O)OCC)c1cnc2ccccc2c1Cl
inactive: [1] -0.7% | [2] -9.45% | [3] 6.55% | [4] -40.5% | [5] -4.5% | [6] 2.85%

CCCCC#CCN(CCCC)CCCC
inactive: [1] -19.6% | [2] 1% | [3] -2.55% | [4] 13.3% | [5] 11.3% | [6] -29%

CC(=O)Oc1ccccc1Cl
inactive: [1] 18.1% | [2] 31.5% | [3] 25.9% | [4] 13.3% | [5] 19.1% | [6] 16.8%

CCOC(=O)C1CC(=O)C2/C(=C(\O)c3ccccc3)C=C([N+](=O)[O-])C1C2[N+](=O)[O-] (stereo unspecified)
inactive: [1] 3% | [2] 3.65% | [3] -13.6% | [4] -1.25% | [5] 3.6% | [6] -1.2%

O=C(O)C1CCCCC1C(=O)Nc1nc2ccccc2[nH]1 (stereo unspecified)
inactive: [1] -18.6% | [2] -17.1% | [3] -12.7% | [4] -16.7% | [5] -57.9% | [6] -10.6%

Cc1ccc(/C(O)=C/C(=O)C(=O)NC23CC4CC(CC(C4)C2)C3)cc1
inactive: [1] 36.9% | [2] 15.3% | [3] 32.4% | [4] 24.9% | [5] 15.8% | [6] 23.4%

COc1ccc(C2CC(=O)Oc3cc4c(cc32)OCO4)cc1 (stereo unspecified)
inactive: [1] -10.2% | [2] -8.05% | [3] -11.2% | [4] -11.6% | [5] -2.2% | [6] -15.9%

O=Cc1cc(C(=O)c2ccccn2)c2cc(Cl)cc(Cl)c2n1
inactive: [1] 8.05% | [2] 5.9% | [3] 5.8% | [4] -13.8% | [5] -4.3% | [6] 11.6%

CCC(C)Nc1ncnc2c1cnn2C (stereo unspecified)
inactive: [1] -14.2% | [2] -27.9% | [3] -16.8% | [4] -32.5% | [5] -25.4% | [6] -10.9%

Cc1ccc(S(=O)(=O)Oc2nc3ccccc3nc2N(S(=O)(=O)c2ccc(C)cc2)S(=O)(=O)c2ccc(C)cc2)cc1
inactive: [1] -9.8% | [2] -1.3% | [3] 1.3% | [4] 10% | [5] 5.95% | [6] 17.7%

c1ccc(-c2cc[n+]3c4c2ccc2c(-c5ccccc5)cc[n+](c24)CC3)cc1
inactive: [2] 51.5% | [5] 25.8%
active: [1] 78.5% | [3] 89.6% | [4] 73.8% | [6] 87.2%

COc1ccc(N(C(=O)Nc2ccc(Cl)c(Cl)c2)c2ccccc2)cc1
inactive: [1] -32.1% | [2] -28.4% | [3] -19.2% | [4] -1.45% | [5] 14.3% | [6] -10.4%

CCCCCCCCCCCc1cc(=O)n(-c2ccccc2)n1C
active: [1] 98.8% | [2] 99.2% | [3] 99.2% | [4] 98.4% | [5] 98.5% | [6] 99%

C/C(Cl)=N\OC(=O)Nc1ccc([N+](=O)[O-])cc1
inactive: [1] 34.2% | [4] 66.8% | [6] 43.4%
active: [2] 80.2% | [3] 85.8% | [5] 87.2%

c1ccc2cc3c(cc2c1)oc1cc2ccccc2cc13
inactive: [1] -14.1% | [2] -9.05% | [3] -4.8% | [4] -6.1% | [5] -5.7% | [6] -10%

O=[N+]([O-])c1ccc(O)c(O)c1
inactive: [1] -23.6% | [2] -1.7% | [3] -10% | [4] 12.8% | [5] 5.6% | [6] -6.85%

C=C(C)[N+]([O-])=NC
inactive: [1] -6.75% | [2] 3.5% | [3] -2.8% | [4] 30.1% | [5] -10.8% | [6] 0.75%

CC(C)CSC(C)C
inactive: [1] -3.6% | [2] -43.4% | [3] -27.6% | [4] -5.25% | [5] -6.9% | [6] -11.1%
